Records with an inconclusive call do not appear. The source made the active and inactive calls. Calls come from the whole dose curve. Square brackets hold non-standard residues; d marks the D form. Peptide text beside a SMILES is read from it. * marks the point of attachment. Benzoyl(4-tBu) = CC(C)(C)c1ccc(C(=O)*)cc1; Lys(Et2) = CCN(CC)CCCC[C@H](N)C(=O)O

Potency and activity change, negative = inhibition data for 30 compounds are collected here from PubChem BioAssay (NCATS).

Experiment [1] in a line: Cytotoxicity counterscreen for inhibitors of SARS-CoV-2 cell entry (AID 1645845). Note: nearly all actives have a fitted effect of over 50% in size. The note with it: outcome: dose series up to 57.1 µM unless noted. In outline:
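ATP-content luminescence (ATPLite 1step, 15 min RT) read after 48 h compound exposure of Expi293F cells stably expressing human ACE2; normalized to cells-only wells and media-only wells.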

Experiment [2] in a line: Primary qHTS to identify inhibitors of SARS-CoV-2 cell entry (AID 1645846). Note: nearly all actives have a fitted effect of over 45% in size. The note with it: SARS-CoV-2 pseudovirus cell entry assay, luminescence; activity change, negative = inhibition: at 57.1 µM (top of the series) unless noted. A digest of the protocol: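 Data are normalized to wells receiving SARS-CoV-2-S pseudoparticles and those given bald particles. Entry signal was luciferase luminescence in stable hACE2 Expi293F cells, 48 hr post-infection, after 1 hr compound pretreatment.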
(Quantitative high-throughput screening tests each substance at several concentrations.)
Potency is the fitted concentration of half-maximal effect.

`CC1(C)CC[C@]2(C(=O)O)CC[C@]3(C)C(=CC[C@@H]4[C@@]5(C)C[C@@H](O)[C@H](O)C(C)(C)[C@@H]5CC[C@]43C)[C@@H]2C1`: the Potency result in experiment [1] and in experiment [2] was “inactive” throughout.

As for `C=C1CCC[C@]2(C)C=C3OC(=O)C(C)=C3C[C@@H]12`, the Potency result in experiment [1] is “inactive”. Further, the activity change, negative = inhibition in experiment [2] is -28.3%.

With `Cn1cc(-c2c[nH]c3ncnc(N4CCOCC4)c23)cn1`, the Potency result in experiment [1] is “inactive”. Moreover, the activity change, negative = inhibition in experiment [2] was -0.441%.

For `CN(C)Cc1ccc(S(=O)(=O)n2ccc(/C=C/C(=O)NO)c2)cc1`, in experiment [1], the Potency was 31.6 µM (active). For the same compound, in experiment [2], the activity change, negative = inhibition is 2%.

Turning to `CN[C@@H](C)C(=O)N[C@@H]1C(=O)N(Cc2c(C)ccc3ccccc23)c2ccc(C#N)cc2N(C(C)=O)[C@H]1C`, the Potency entry in experiment [1] and in experiment [2] was “inactive” each time.

For the compound `CN(C)c1cccc(-c2c3c(=O)n(-c4ccccc4Cl)[nH]c3cc(=O)n2C)c1`, the Potency entry in experiment [1] was “inactive”. Further, the activity change, negative = inhibition in experiment [2] was -19.6%.

On to `O=C(c1ccc(NS(=O)(=O)c2cccc3cccnc23)cc1)N1CCN(CC2CC2)CC1`, for which the Potency entry in experiment [1] is “inactive”. In experiment [2], the activity change, negative = inhibition is -15.9%.

With `CCCCOC(=O)NS(=O)(=O)c1sc(CC(C)C)cc1-c1ccc(Cn2ccnc2)cc1`, the Potency entry in experiment [1] and in experiment [2] was “inactive” in each case.

In the case of `CO[C@H]1/C=C/O[C@@]2(C)Oc3c(C)c(O)c4c(O)c(c5c(c4c3C2=O)=NC2(CCN(CC(C)C)CC2)N=5)NC(=O)/C(C)=C/C=C/[C@H](C)[C@H](O)[C@@H](C)[C@@H](O)[C@@H](C)[C@H](OC(C)=O)[C@@H]1C`, the Potency entry in experiment [1] and in experiment [2] was “inactive” in each case.

For the compound `C=CCN(/C=C1\C(=O)O[C@@H](COC)[C@]2(C)C1=C(O)C(=O)C1=C2[C@@H](OC(C)=O)C[C@]2(C)C(=O)CC[C@H]12)CC=C`, the Potency entry in experiment [1] and in experiment [2] was “inactive” each time.

`Cc1c(-c2c(-c3ccc(F)o3)sc3ncnc(O[C@@H](Cc4ccccc4OCc4ccnn4CC(F)(F)F)C(=O)O)c23)ccc(OCCN2CCN(C)CC2)c1Cl`: the Potency entry in experiment [1] is “inactive”. Besides, the activity change, negative = inhibition in experiment [2] is -7.93%.

For `COc1c(C)cc(NC(=O)c2nn(Cc3ccc(F)cc3)c3c2CN(C(=O)c2ccc[nH]2)C[C@]3(C)C(N)=O)cc1C`, the Potency entry in experiment [1] and in experiment [2] was “inactive” in each case.

In the case of `CCN(c1cc(-c2ccc(CN3CCOCC3)cc2)cc(C(=O)NCc2c(C)cc(C)[nH]c2=O)c1C)C1CCOCC1`, the Potency entry in experiment [1] and in experiment [2] was “inactive” each time.

As to `CCN(CC)CCCC[C@H](NC(=O)[C@H](CC(C)C)NC(=O)[C@H](C)NC(=O)[C@H](Cc1ccccc1)NC(=O)c1ccc(C(C)(C)C)cc1)C(=O)N[C@@H](CO)C(=O)OC` ({Benzoyl(4-tBu)}-FAL[Lys(Et2)]S-OMe), the Potency entry in experiment [1] and in experiment [2] was “inactive” in each case.

With `CC(C)N(CCCNC(=O)Nc1ccc(C(C)(C)C)cc1)C[C@H]1O[C@@H](n2cc(Br)c3c(N)ncnc32)[C@H](O)[C@@H]1O`, the Potency is 31.6 µM (active) in experiment [1] and 35.5 µM (active) in experiment [2].

With `COc1cc2c(Nc3ccc(Cl)c(Cl)c3F)ncnc2cc1OCC1C[C@@H]2CN(C)C[C@@H]2C1` (stereo not given in full), the figures for the Potency in experiment [1] and in experiment [2] were 31.6 µM (active) and 15.8 µM (active), respectively.

On to `O=c1ncccn1[C@@H]1O[C@H](CO)[C@@H](O)[C@H]1O`, for which the Potency result in experiment [1] and in experiment [2] was “inactive” throughout.

In the case of `Cc1cnc(NC(=O)c2cc(Oc3cnc(C(=O)N(C)C)nc3)c3cc(C)oc3c2)cn1`, the Potency result in experiment [1] is “inactive”. For the same compound, in experiment [2], the activity change, negative = inhibition is -4.66%.

For the compound `CC(=O)O/N=C1/C(c2c(O)[nH]c3cc(Br)ccc23)=Nc2ccccc21`, the Potency result in experiment [1] and in experiment [2] was “inactive” in each case.

As for `O=C(O)c1ccc(CN2CCC(CN[C@@H]3C[C@H]3c3ccccc3)CC2)cc1`, the Potency result in experiment [1] and in experiment [2] was “inactive” throughout.

With `CC(C)(C)C(=O)CN1C(=O)[C@H](NC(=O)Nc2cccc(C(=O)O)c2)CN(C2CCCCC2)c2ccccc21`, the Potency result in experiment [1] was “inactive”. Also, the activity change, negative = inhibition in experiment [2] is -4.52%.

Consider `Clc1cc2c(NC3CCCC3)nnc(-c3ccncc3)c2cc1Cl`, for which the Potency entry in experiment [1] and in experiment [2] was “inactive” in each case.

`N#Cc1ccnc(Nc2cc(C3CCN(C4COC4)CC3)cc(N3CCC(F)(F)C3)n2)c1`: the values for the Potency in experiment [1] and in experiment [2] were 8.91 µM (active) and 3.16 µM (active), respectively.

Take `O=C(NOCCO)c1ccc2cncn2c1Nc1ccc(I)cc1F`: the Potency entry in experiment [1] is “inactive”. Further, in experiment [2], the activity change, negative = inhibition is -11.2%.

`CC1(C)[C@@H](O)CC[C@]2(C)[C@H]3C(=O)C=C4[C@@H]5C[C@@](C)(C(=O)O)CC[C@]5(C)CC[C@@]4(C)[C@]3(C)CC[C@@H]12`: the Potency result in experiment [1] and in experiment [2] was “inactive” throughout.

Consider `COc1ccc(-c2cc(C(O)C3CCCCN3)c3ccccc3n2)cc1` (stereo not given), for which the figures for the Potency in experiment [1] and in experiment [2] were 14.1 µM (active) and 12.6 µM (active), respectively.

In the case of `CCCCC[C@H](O)/C=C/[C@H]1[C@H](O)CC(=O)[C@@H]1CCCCCCC(=O)O`, the Potency entry in experiment [1] was “inactive”. Also, the activity change, negative = inhibition in experiment [2] is -2.28%.

Regarding `Cc1cc(C)cc(NC(=O)Cc2ccc(OC(C)(C)C(=O)O)cc2)c1`, the Potency result in experiment [1] and in experiment [2] was “inactive” in each case.

As for `Cc1nc(NC(=O)N2CCC[C@H]2C(N)=O)sc1-c1csc(C(C)(C)C)n1`, the Potency result in experiment [1] and in experiment [2] was “inactive” in each case.

For the compound `C=CC(=O)Nc1ccc2ncnc(Nc3cccc(Br)c3)c2c1`, the Potency in experiment [1] is 14.1 µM (active); in experiment [2], 7.94 µM (active).
